Hits are enriched below; roughly 17% of the tested compounds scored in any of these assays.
HT1080 IDH1KD tx = kills HT-1080 cells with IDH1 knockdown; HT-1080 IDH1 knockdown viability, ATP luminescence, 48 h; Potency, µM (series often up to 46.1 µM), for the others: top-dose activity, negative = toxicity, most hits filed as cytotoxic; 2% of 360,000 active; AID 686971;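 also: 0% = DMSO wells and -100% = cell-free medium wells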
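IDH1KD HT-1080 cells, 750/well, RPMI + 5% FBS; compound pinned after 2 h settling; 48 h, 37 °C; CellTiter-Glo luminescence; % activity normalised to DMSO and no-cell wells; curves fitted, classed by r2 and efficacy.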
TDP1 cell noCPT = qHTS for Inhibitors of human tyrosyl-DNA phosphodiesterase 1 (TDP1): qHTS in cells in absence of CPT. DT40 Tdp1-/- hTDP1 cells, no CPT, ATP luminescence, 48 h. Potency, µM (titrated, usually from 46.2 µM), for the others: at the top dose activity change, negative = growth inhibition, hits mostly inhibitors. 15% of 420,000 active. AID 686978, 2013; also: % is scaled to controls: 0 for no effect and ±100 for the full control effect; nearly all actives have a fitted effect of over 55% in size
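Seeded 400 DT40-hTDP1 cells/well (vehicle DMSO, no 20 nM CPT); pinned compounds; ≥48 hr at 37 °C; CellTiter-Glo luminescence as viability measure.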
HepG2 viability = counter-screen for TGF-b inhibitors: cytotoxicity in HepG2 cells | HepG2 CAGA-GFP viability, ATP luminescence, 18 h | AID 588856 | Potency, µM (top dose mostly 46.1 µM), inactives show top-dose activity change, negative = cytotoxicity, usual class: cytotoxic | 0.76% of 410,000 active
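HepG2 CAGA-GFP cells (1000/well, DMEM with 1% FBS) received compound, then TGF-beta at 500 pg/mL final, and were incubated 18 hours at 37 degrees C. Viability was read by CellTiter-Glo luminescence. Media-only wells were set as complete cell-killing and DMSO as no toxicity.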
TGFb inhibitor = blocks TGF-b signaling | HepG2 CAGA-GFP TGF-b/SMAD3 reporter, GFP fluorescence, 18 h; TGF-beta stimulated, 500 pg/mL final | Potency, µM (top dose mostly 46.1 µM), inactives show at the top dose activity, negative = inhibition, most hits filed as inhibitors | 1.2% of 410,000 active; also: % is scaled to controls: 0 for no effect and ±100 for the full control effect; nearly all actives have a fitted effect of over 65% in size
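HEPG2 CAGA-GFP reporter cells (1000/well, DMEM with 1% FBS) received compounds, then recombinant TGF-beta at 500 pg/mL final for 18 hours at 37 degrees C. Per-cell GFP summed per well was normalised to unstimulated and stimulated DMSO controls before curve fitting.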
DT40 TDP1 CPT = DT40-hTDP1 cell growth loss with CPT | chicken DT40 Tdp1-/-;hTDP1 cells + 20 nM CPT, ATP luminescence, 48 h | 12% of 420,000 active | Potency, µM (titrated, usually from 46.2 µM), for inactives: at the top dose activity change, negative = growth inhibition, most hits filed as inhibitors | AID 686979; also: % is scaled to controls: 0 for no effect and ±100 for the full control effect; nearly all actives have a fitted effect of over 55% in size
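Chicken DT40 Tdp1-/- cells stably complemented with human TDP1 were seeded at 400 cells/well in medium containing 20 nM camptothecin, exposed to pin-transferred compounds, and grown at 37 °C for at least 48 hr. Viability was read as ATP luminescence.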
HT1080NT lethal = kills 2HG-producing HT-1080-NT fibrosarcoma cells. HT-1080-NT fibrosarcoma viability, CellTiter-Glo ATP luminescence, 48 h. Potency, µM (titrated, usually from 46.1 µM), for the others: at the top dose activity, negative = less viability, usual class: cytotoxic. 1.6% of 360,000 active;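 also: NT is the 2HG producing partner of a matched IDH1 knockdown line; 0% = DMSO-treated cells and -100% = media-only wells without cells; nearly all actives have a fitted effect of over 55% in size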
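HT-1080-NT fibrosarcoma cells (2HG-overproducing), 750 cells/well in RPMI with 5% FBS, dosed after 2 h and incubated 48 h at 37C. CellTiter-Glo luminescence normalized to DMSO and no-cell wells; concentration-response curves fitted and classed.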
Numbers without * were called inactive; ? = inconclusive; . = no result shown; ! = repeats disagree; [ ] = dose if it differs, or a comment. Calls follow the shape of the dose curve; as a rule, active = well fitted curve in the direction sought with a large enough effect; inconclusive = small, poorly fitted or top-dose-only effect, or another doubt; inactive = no such curve, though single readings can be large; an effect the other way counts as inactive or inconclusive. Potency is read from the fitted curve at half-maximal effect.

SMILES	HT1080 IDH1KD tx	TDP1 cell noCPT	HepG2 viability	TGFb inhibitor	DT40 TDP1 CPT	HT1080NT lethal
COc1cc2c(NC3CCN(C)CC3)nc(N3CCCN(C)CC3)nc2cc1OCCCC(C)C	.	1.1µM*	3.5µM*	2.8µM*	1.1µM*	.
COc1ccc(N2C3=C(CC4=C2CC(C)(C)CC4=O)C(=O)CC(C)(C)C3)cc1	?	3.3µM*	16µM*	?	4.6µM*	7.1µM*
CCc1ccc(S(=O)(=O)c2nnn3c2nc(Nc2ccc(F)cc2)c2cc(Cl)ccc23)cc1	.	5.2µM*	6%	13%	3.7µM*	.
COC(=O)Cn1c(C(=O)N2CCCC2)cc2c1C[C@H]1CN(C(=O)c3ccccc3)[C@@](Cc3ccc(OC)cc3)(C(=O)OC)[C@@H]21	6%	?	.	.	?	1%
O=C(NCc1cccc(F)c1)c1cccc(OC2CCN(C(=O)C3CC3)CC2)c1	-11%	18µM*	4%	-16%	?	-21%
O=C(CSc1nc2ccccc2[nH]1)Nc1ccc2c(c1)OCCO2	-3%	-17%	3%	?	?	-1%
CCNC(=O)c1sc2ncnc(NCCCN3CCOCC3)c2c1C	.	-14%	.	.	13%[9.04 µM]	.
Cn1cc(S(=O)(=O)N2CCOCC2)cc1C(=O)Nc1cccc(Cl)c1	-7%	-5%	-20%	-23%	1%	17%
Fc1ccc(-c2nc(-c3c[nH]c4ccccc34)cs2)cc1	.	-17%	-19%	-8%	-30%	.
C[C@@H]1CC=C[C@H]2[C@H]1C(=O)N(Cc1ccccc1)[C@H]2c1ccc(F)c(/C=C/c2ccccc2)c1	?	8.2µM*	-21%	?	8.2µM*	?
Oc1ccc(N=Nc2n[nH]c(-c3ccc(Cl)cc3)n2)cc1	-24%	16µM*	-31%	?	?	-24%
COC(=O)c1scc(-c2ccc(C)cc2)c1S(=O)(=O)N1CCN(c2ccc(C)cc2C)CC1	.	9.2µM*	-14%	-9%	15µM*	.
COc1ccc(C(=O)Nc2nc3ccc(OC)cc3s2)cc1	-14%	?	-23%	-4%	?	-24%
CCc1nc2c(OCc3ccc(C(F)(F)F)cc3)cccn2c1N(C)C(=O)c1ccncc1	10%	16µM*	0%	?	16µM*	4%
COc1ccc(C(=O)OC/C(O)=C(\C#N)c2nc3ccccc3[nH]2)cc1S(=O)(=O)N1CCOCC1	-7%	-25%	7%	-25%	-22%	3%
CC1(C(=O)NS(=O)(=O)c2ccc3c(c2)CCO3)CCN1C(=O)CCC1CCCC1 (stereo not drawn)	?	3%	-12%	-1%	-9%	13%
CC(C)CC(=O)Nc1c(C(=O)N2CCN(c3ccccc3F)CC2)oc2ccccc12	.	10µM*	7%	-3%	13µM*	.
CC(C)N1CCSC1=S	2%	6%	2%	11%	8%	11%
COCCCn1c(O)c(/C=C2\N=C(C#N)C(=Nc3ccc(C)cc3)O2)sc1=S	?	3.3µM*	-50%	?	?	?
CON(C)C(=O)CCN(C(=O)OC(C)(C)C)c1ccccc1	2%	-17%	0.56µM*	27%	-16%	11%
CC1CC=CC2C1C(=O)N(Cc1ccccc1)C2c1ccc(F)c(/C=C/c2ccccc2)c1 (stereo not drawn)	.	.	1%	13%	.	.
COc1ccc(-c2nc(-c3ccccc3)nc(Cl)c2C#N)cc1	2%	10µM*	-12%	11%	?	-16%
Cn1c(=O)[nH]c(=O)c2c1nc(N1CCNCC1)n2Cc1ccccc1Cl	-8%	-23%	2%	-2%	-4%	0%
CN(CC(=O)Nc1ccc(F)cc1)C(=O)c1cn(-c2ccccc2)nc1-c1cccs1	-2%	?	-27%	-28%	?	-10%
O=C(NCCc1ccc(O)c(O)c1)C1COc2ccccc2O1 (stereo not drawn)	?	?	-7%	5%	13µM*	-9%
SMILES	HT1080 IDH1KD tx	TDP1 cell noCPT	HepG2 viability	TGFb inhibitor	DT40 TDP1 CPT	HT1080NT lethal
Cc1ccc(N)c2c1OCCC2=O	-5%	-22%	-5%	6%	-5%	-4%
COc1ccc(C(=O)N=c2sc3c(C)ccc(OC)c3n2C)cc1	16%	4.1µM*	-20%	-8%	3.3µM*	-1%
CC(C)OCCCNC(=O)c1nn(C)c2c1CSc1ccccc1-2	.	21µM*	-9%	-20%	?	.
Cc1ccc(C(=O)COC(=O)CN2C(=O)C3C4CCC(C4)C3C2=O)cc1C (stereo not drawn)	16%	0%	2%	1%	13%	13%
O=C(Nc1ccccc1)N1CC2(CCN(C(=O)c3cc(C(F)(F)F)cc(C(F)(F)F)c3)CC2)C1	.	-24%	.	.	15%	.
Cc1cc(C)cc(-n2c(C)cc(C(=S)N3CCOCC3)c2C)c1	8%	12µM*	-6%	2%	?	7%
Cc1ccsc1/C=C(\C(=O)c1ccc(OC(C)C)cc1)c1nc2ccccc2o1	-1%	18µM*	-29%	-10%	16µM*	0%
COc1cccc(Nc2nc(-c3cccnc3)cs2)c1	-4%	?	-42%	0%	?	-5%
CCOc1ccc(CCNC(=O)c2ccc(CS(=O)Cc3cccc(Cl)c3)o2)cc1 (stereo not drawn)	-15%	15µM*	-21%	?	?	-28%
CCNc1ncc2nc(-c3ccc(Cl)cc3)c(=O)n(C3CC3)c2n1	.	-4%	.	.	3%	.
O=C(NC1CCCCC1)c1csnn1	?	-14%	8%	-3%	3%	19%
CCc1ccc2oc(C(=O)Nc3ccccc3OC)cc(=O)c2c1	.	-22%	6%	-5%	-23%	.
COc1ccc2c(C)cc3n[nH]c(=S)n3c2c1	4%	-22%	8%	-1%	-26%	1%
O=C(CC(C(=O)O)c1cccc(Br)c1)c1ccc(Cl)cc1 (stereo not drawn)	-1%	0%	-1%	-2%	-15%	-2%
COc1ccc(N(CC(=O)NCc2ccco2)C(=O)CCC(=O)Nc2nccs2)c(OC)c1	-1%	-26%	-3%	2%	-7%	-19%
COC(=O)c1ccc(NC(=O)CSc2nccn2Cc2ccc(Cl)cc2)cc1	.	-28%	5%	-6%	?	.
